Experimental findings from PubChem BioAssay (NCI) are described below.

Compounds without any hit were thinned out: in the full panel of roughly 83,000, 20% have a hit.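 Negative percent growth values reflect cell death: -40 means 40% of the cells present at the start died, and -100 means all died.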 Unmarked numbers belong to inactive results. Calls of active or inactive are those of the source.

The subject of the experiment is COLO 205 colon. Description: NCI-60 one-dose screen, 48 h (100 = growth as untreated, 0 = no growth, -100 = all killed). The settings on record: 10 µM unless noted. How it is done:
Cells are grown in 96 well plates and exposed to the test compound for 48 hours. Compounds are tested at a single concentration, which is 10^-5 M for most compounds. The reported endpoint is percent growth (GI% or GIPRCNT), where numbers from 0 - 100% represent growth inhibition, and numbers from -100% - 0 represent cell death. For example, a value of 40 represents 60% growth inhibition. A value of 0 means no net growth occurred over the course of the experiment. A value of -40 indicates 40% of cells at the beginning of the experiment died by the end of the experiment. A value of -100 means all cells are dead at the end of the experiment.
NCI-60 Human Tumor Cell Lines Screen was performed using the standard one-dose NCI protocol, which is described in more detail at https://dtp.cancer.gov/discovery_development/nci-60/default.htm.
Compounds with GIPRCNT values below 10 were considered active. Activity score was based on GIPRCNT using the following formula: […]
Score is 0 for GIPRCNT values of 100 or above, 50 for GIPRCNT values of 0, and 100 for GIPRCNT values of -100.
As for `O=c1cc(-c2ccccc2)nc2sc(-c3c[nH]c4ccc(Br)cc34)nn12`, the growth is 104%.
The same measure for `Cn1c2ccccc2c2c3c(c4c5ccc(Br)cc5oc4c21)C(=O)N(O)C3=O`: 86.7%; for `CN1CCN(c2ccc3c(c2)nc(NNC(=O)c2ccncn2)c2cccn23)CC1`: 17.9%.
Turning to `CC1(C)CC[C@]2(C(=O)O)CC[C@]3(C)C(=CCC4[C@@]5(C)C[C@@H](O)[C@@H]6OC(c7cccc([N+](=O)[O-])c7)OC[C@@]6(C)C5CC[C@]43C)C2C1` (stereo not given in full), the growth was 53%.
The same measure for `C#C[C@]1(O)CC[C@H]2[C@@H]3CC=C4c5sc(Nc6cc(OC)ccc6OC)nc5CC[C@]4(C)[C@H]3CC[C@@]21C`: 18.5%.
The same measure for `COc1ccc(-c2oc3cc(O)cc(O)c3c(=O)c2OC)cc1O`: 91.4%; for `Cc1ccc(-n2cc(/C=C/C(=O)c3ccc(S(C)(=O)=O)cc3)c(-c3ccc(S(C)(=O)=O)cc3)n2)cc1`: 114%; for `CN1CCN(Cc2ccc(NC(=O)c3cncc(C#Cc4cnc5ccc(O[C@H]6CCOC6)nn45)c3)cc2C(F)(F)F)CC1`: -89.1% (active).
The same measure for `CCOc1ccc2nc(NC(=O)Nc3ccccc3C)sc2c1`: 49.9%.
For `CN1CCN(c2ccc(C(=O)Nc3cccc(-c4cn(-c5ccc(S(N)(=O)=O)cc5)nn4)c3)cc2C(F)(F)F)CC1`, the growth is 85.3%.
The same measure for `CCOC(=O)c1nn(-c2ccc(C)cc2)c(=O)c2c(N)c(C#N)c(-c3ccc(OC)cc3)cc12`: 110%.
For the compound `O=c1cc(-c2ccccc2)nc2sc(-c3c[nH]c4ccc(F)cc34)nn12`, the growth was 74.7%.
The same measure for `Cc1cc(=O)n2nc(-c3cn(C)c4ccc(Cl)cc34)sc2n1`: 93.7%; for `COc1ccc(C(=O)n2cc(C=O)c3ccccc32)cc1`: 114%; for `COc1ccc(C2CC(c3ccc(Nc4nc(NCCO)nc(Nc5ccc(Cl)cc5)n4)cc3)=Nc3c(N)nc(N)nc3N2)cc1` (stereo not given): 92.1%.
Turning to `O=C(O)c1ccc(-n2cc(CNc3ccc(F)cc3)c(-c3ccc(C(F)(F)F)cc3)n2)cc1`, the growth is 103%.
On to `COC1=C(c2ccccc2)C(=O)C(OC)=C(c2ccccc2)C1=O`, for which the growth is 108%.
The same measure for `CC(=O)Oc1ccc(CCN2C(=O)CSC2=S)cc1`: 115%; for `O=C(NCCCNc1cc(-c2cn(-c3ccccc3)nc2-c2cccc(O)c2)ccn1)Nc1cccc(C(F)(F)F)c1`: 3.19% (active).
The same measure for `COc1cnc2c(c1)C(=O)c1c-2n(CCCNCC2CC2)c(=O)c2cc(F)ccc12`: -45.8% (active); for `CNC(=O)c1cc(Oc2ccc3nc(NC(=O)c4cc(C)cc(C)c4)sc3c2)ccn1`: 85.4%; for `CN(C)C(=O)C1=NC(CO)C(=O)N(c2ccc(Cl)cc2)N1` (stereo not given): 105%.
The same measure for `C/C(=C(/c1ccc(O)cc1)c1ccc(OCCN(C)C)cc1)c1ccc(Cl)cc1`: -88.7% (active); for `C=C(C)C(=O)O[C@H]1C[C@@]2(C)OC(=CC2=O)/C(CO)=C\[C@H]2OC(=O)C(=C)[C@H]12`: -72.9% (active).
Take `O=C(/C=C/c1cccc(O)c1)c1ccc(O)cc1`: the growth is 120%.
Take `O=C1c2c(c3c4cccnc4[nH]c3c3ccc4ccccc4c23)C(=O)N1CCN1CCOCC1`: the growth was 66.8%.
The same measure for `C#C[C@]1(O)CC[C@H]2[C@@H]3CC=C4c5sc(-c6ccccn6)nc5CC[C@]4(C)[C@H]3CC[C@@]21C`: 90.9%.
The same measure for `C/C(=N\NC(=O)CSc1nc2sc3c(c2c(=O)n1-c1ccccc1)CCC(C)C3)c1ccc(Cl)cc1` (stereo not given): 26.5%; for `O=C(COc1ccc(/C=C2\SC(=O)NC2=O)cc1)Nc1ccc(C(=O)/C=C/c2cc3ccccc3nc2Cl)cc1`: 96.3%.
Take `Nc1nc(N)c2c(n1)NC(c1ccc(Cl)cc1)CC(c1ccc(Nc3nc(NCCO)nc(Nc4ccc(Cl)cc4)n3)cc1)=N2` (stereo not given): the growth is 67.4%.
Regarding `C#C[C@]1(O)CC[C@H]2[C@@H]3CC=C4c5sc(C6CCOCC6)nc5CC[C@]4(C)[C@H]3CC[C@@]21C`, the growth is 103%.
The same measure for `C[C@@H]1C[C@H]2C(=O)OCC(NC(=O)[C@H](Cc3cc(F)cc(F)c3)NC(=O)Nc3ccc(Cl)cc3F)C(=O)N3CCC[C@H]3C(=O)N3CCCC[C@H]3C(=O)N[C@@H](C)C(=O)N2C1` (stereo not given in full): -9.71% (active); for `COc1ccc([C@@H]2[C@@H](O)C(=O)N2c2cc(OC)c(OC)c(OC)c2)cc1Cl`: -81.1% (active).
The same measure for `CCNC(=O)Oc1ccc(/C(=C(/C)c2ccccc2)c2ccc(OCCN3CCCC3)cc2)cc1`: 75.5%; for `O=C(/C=C/Nc1ccc(S(=O)(=O)O)cc1)c1ccc(F)cc1`: 101%; for `O=C(Nc1ccccc1)Nc1nc2ccc([N+](=O)[O-])cc2s1`: -26.1% (active).
The same measure for `N/C(=N\OC(=O)CSc1nc2ccccc2s1)c1ccc2ccccc2c1`: 107%.
On to `O=C(Nc1ccc(F)cc1)c1cc(-c2ccc(F)cc2F)ccc1O`, for which the growth was 96.4%.
As to `CCCCCCNC(=O)Oc1ccc(/C(=C(/C)c2ccc(Cl)cc2)c2ccc(OCCN3CCCC3)cc2)cc1`, the growth is -36.4% (active).
The same measure for `COc1ccc(Cn2cc3c(c2-c2cc(OC)c(OC)c(OC)c2)CCCc2cnoc2-3)cc1`: -0.67% (active).
